Experimental data reported in PubChem BioAssay (Tox21).
Records with an inconclusive call do not appear. The source made the active and inactive calls. Calls come from the whole dose curve; as a rule, active = well fitted curve in the direction sought with a large enough effect in the repeat runs; inconclusive = weak or mixed curves; inactive = no such curve, though single readings can be large; an effect the other way counts as inactive or inconclusive.

Tests used:
[1] = qHTS RealTime-Glo MT Cell Viability Assay in HepG2 cells - 24 hour (AID 1224867); note: nearly all actives have a fitted effect of over 50% in size
How it was run: (§1)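 Real-time, nonlytic viability: 600 HepG2 cells/well mixed with NanoLuc enzyme plus prosubstrate; 5 h settle, compound (DMSO) added by pintool; luminescence monitored over 40 h at 37 C.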

[2] = qHTS RealTime-Glo MT Cell Viability Assay in HEK293 cells - 32 hour (AID 1224868); note: top concentration of the series differs between compounds; nearly all actives have a fitted effect of over 50% in size
How it was run: (§2)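 Cells + reagent dispensed (600 cells/well, HEK293) → 5 h at 37 C/5% CO2 → 23 nL compound in DMSO pinned → 40 h at 37 C → luminescence read at 0, 8, 16, 24, 32, 40 h.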

[3] = A CellTox Green Cytotoxicity Assay to monitor cytotoxicity in HEK293 cells - 0 hour (AID 1224869); note: nearly all actives have a fitted effect of over 50% in size
How it was run: (§3)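 Fluorescence from a DNA-binding dye excluded by viable cells was measured repeatedly in the same HEK293 wells (600 cells/well) during continuous compound exposure at 37 C. Each assay gives one read point: 0, 8, 16, 24, 32 or 40 h.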

[4] = qHTS RealTime-Glo MT Cell Viability Assay in HepG2 cells - 40 hour (AID 1224870); note: nearly all actives have a fitted effect of over 50% in size
How it was run: (§4)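 HepG2 cells mixed with RealTime-Glo MT reagents (NanoLuc plus cell-permeant prosubstrate) were seeded at 600 cells/well, incubated 5 h at 37 C/5% CO2, then pinned with compounds in DMSO; nonlytic luminescence tracked viability during 40 h treatment.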

[5] = A CellTox Green Cytotoxicity Assay to monitor cytotoxicity in HEK293 cells - 40 hour (AID 1224871); note: nearly all actives have a fitted effect of over 45% in size
How it was run: as §3

[6] = qHTS RealTime-Glo MT Cell Viability Assay in HEK293 cells - 16 hour (AID 1224872)
How it was run: as §2

[7] = qHTS RealTime-Glo MT Cell Viability Assay in HEK293 cells - 40 hour (AID 1224874); settings: RealTime-Glo luminescence, active compounds read low; note: nearly all actives have a fitted effect of over 50% in size
How it was run: (§5)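 Luminescence, which tracks viable cell number through reduction of the prosubstrate to a NanoLuc substrate, was read over continuous 37 C culture. Cells (600/well) were premixed with reagent and rested 5 h before 23 nL of compound in DMSO was pinned.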

[8] = A CellTox Green Cytotoxicity Assay to monitor cytotoxicity in HEK293 cells - 24 hour (AID 1224875); note: series mostly up to about 77 µM; nearly all actives have a fitted effect of over 45% in size
How it was run: as §3

[9] = A CellTox Green Cytotoxicity Assay to monitor cytotoxicity in HepG2 cells - 16 hour (AID 1224876); note: nearly all actives have a fitted effect of over 45% in size
How it was run: (§6)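 Real-time cytotoxicity: fluorescence of a cell-impermeant cyanine dye binding DNA of dead HepG2 cells, measured repeatedly (0–40 h) during compound exposure at 37 C. Cells seeded 600/well with reagent, dosed after 5 h.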

[10] = qHTS RealTime-Glo MT Cell Viability Assay in HepG2 cells - 32 hour (AID 1224877); note: nearly all actives have a fitted effect of over 55% in size
How it was run: as §1

[11] = A CellTox Green Cytotoxicity Assay to monitor cytotoxicity in HepG2 cells - 24 hour (AID 1224878); note: nearly all actives have a fitted effect of over 45% in size
How it was run: as §6

[12] = A CellTox Green Cytotoxicity Assay to monitor cytotoxicity in HepG2 cells - 40 hour (AID 1224879); note: nearly all actives have a fitted effect of over 40% in size
How it was run: as §6

[13] = qHTS RealTime-Glo MT Cell Viability Assay in HEK293 cells - 0 hour (AID 1224880)
How it was run: as §5

[14] = A CellTox Green Cytotoxicity Assay to monitor cytotoxicity in HEK293 cells - 32 hour (AID 1224881); note: nearly all actives have a fitted effect of over 40% in size
How it was run: as §3

[15] = A CellTox Green Cytotoxicity Assay to monitor cytotoxicity in HepG2 cells - 0 hour (AID 1224882); note: nearly all actives have a fitted effect of over 35% in size
How it was run: as §6

[16] = A CellTox Green Cytotoxicity Assay to monitor cytotoxicity in HepG2 cells - 32 hour (AID 1224883); note: nearly all actives have a fitted effect of over 50% in size
How it was run: as §6

[17] = A CellTox Green Cytotoxicity Assay to monitor cytotoxicity in HEK293 cells - 8 hour (AID 1224884); note: nearly all actives have a fitted effect of over 35% in size
How it was run: as §3

[18] = qHTS RealTime-Glo MT Cell Viability Assay in HepG2 cells - 8 hour (AID 1224873); note: nearly all actives have a fitted effect of over 55% in size
How it was run: as §4

[19] = qHTS RealTime-Glo MT Cell Viability Assay in HepG2 cells - 16 hour (AID 1224885); note: nearly all actives have a fitted effect of over 50% in size
How it was run: as §1

[20] = qHTS RealTime-Glo MT Cell Viability Assay in HEK293 cells - 24 hour (AID 1224886)
How it was run: as §2
% is set by controls: 0 for no effect and ±100 for the full control effect.

CCCCCCCCCCCCCCCCN(C)C
inactive: activity change, negative = cytotoxicity [1] -0.0663% [at 6.97 µM] | activity change, negative = cytotoxic [2] 5.99% [at 6.97 µM] | cytotoxicity [3] 1.73% [at 6.97 µM] | activity change, negative = cytotoxic [4] -1.15% [at 6.97 µM] | cytotoxicity increase [5] 4.91% [at 6.97 µM] | activity change, negative = cytotoxicity [6] 5.86% [at 6.97 µM] | max response [7] 4.91% | activity change [8] 2.54% [at 6.97 µM, active compounds read high] | cytotoxicity increase [9] 1.82% [at 6.97 µM] | activity change, negative = cytotoxic [10] -0.525% [at 6.97 µM] | cytotoxicity [11] 1.92% [at 6.97 µM] | cytotoxicity increase [12] 0.0455% [at 6.97 µM] | activity change, negative = cytotoxicity [13] 2.86% [at 6.97 µM] | cytotoxicity increase [14] 3.45% [at 6.97 µM] | cytotoxicity [15] 2.28% [at 6.97 µM] | cytotoxicity increase [16] 1.06% [at 6.97 µM] | cytotoxicity increase [17] -0.796% [at 6.97 µM]

CC(C)c1cc(C(C)C)cc(C(C)C)c1
inactive: outcome [1] | outcome [2] | outcome [3] | outcome [4] | Potency [5] | outcome [6] | outcome [18] | max response [7] 5.73% | outcome [10] | Potency [11] | Potency [12] | Potency [15] | Potency [17] | outcome [19] | outcome [20]

CC(=O)OC/C=C(/C)CCC=C(C)C
inactive: outcome [1] | outcome [2] | outcome [3] | outcome [4] | Potency [5] | outcome [6] | outcome [18] | max response [7] -1.6% | outcome [10] | Potency [11] | Potency [12] | Potency [15] | Potency [17] | outcome [20]

O=C(O)CCCCCCCCCC(=O)O
inactive: outcome [1] | outcome [2] | outcome [3] | outcome [4] | Potency [5] | outcome [6] | max response [7] 0.0039% | Potency [8] | Potency [9] | outcome [10] | Potency [11] | Potency [12] | Potency [13] | Potency [14] | Potency [16] | Potency [17] | outcome [19] | outcome [20]

CC(C)(C)OC=O
inactive: outcome [1] | outcome [2] | outcome [3] | outcome [4] | Potency [5] | outcome [6] | max response [7] 8.37% | Potency [8] | Potency [9] | outcome [10] | Potency [11] | Potency [12] | Potency [13] | Potency [14] | Potency [16] | Potency [17] | outcome [19] | outcome [20]

CCCCCC(CC)OC(=O)CCCOc1ccc(Cl)cc1Cl (stereo unspecified)
inactive: outcome [1] | outcome [2] | outcome [3] | outcome [4] | Potency [5] | outcome [6] | max response [7] 2.48% | Potency [8] | Potency [9] | outcome [10] | Potency [11] | Potency [12] | Potency [13] | Potency [15] | Potency [16] | Potency [17] | outcome [20]

C=CC(=O)OCCOCCOCC
inactive: outcome [1] | outcome [2] | outcome [3] | outcome [4] | Potency [5] | outcome [6] | max response [7] 21.6% | Potency [8] | Potency [9] | outcome [10] | Potency [11] | Potency [12] | Potency [13] | Potency [14] | Potency [15] | Potency [16] | Potency [17]

CC(=O)/C=C/C=C1/C2CCC(C2)C1(C)C (stereo unspecified)
inactive: outcome [1] | outcome [2] | outcome [3] | outcome [4] | Potency [5] | outcome [6] | max response [7] -0.661% | Potency [8] | Potency [9] | outcome [10] | Potency [11] | Potency [12] | Potency [13] | Potency [15] | Potency [16] | outcome [19] | outcome [20]

CCCCCCCCCCCCCC(=O)OCC
inactive: outcome [1] | outcome [2] | outcome [3] | outcome [4] | Potency [5] | outcome [6] | max response [7] -1.33% | Potency [8] | Potency [9] | outcome [10] | Potency [11] | Potency [12] | Potency [13] | Potency [15] | Potency [16] | Potency [17] | outcome [19] | outcome [20]

O=C(O)Cc1c(Cl)ccc(Cl)c1Cl
inactive: outcome [1] | outcome [2] | outcome [3] | outcome [4] | Potency [5] | outcome [6] | max response [7] 2.56% | Potency [8] | Potency [9] | outcome [10] | Potency [11] | Potency [12] | Potency [14] | Potency [17] | outcome [20]
